“And” between values parts separate entries of the source, which are not always exact repeats. Identical values can stand only once. This is part of a sample that, as a whole, favours compounds with a hit. Of some 83,000 tested, about 20% had one in any assay.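 Each cell line was grown in a 96-well plate and treated with one concentration of compound for 48 hours. Values below 10 were considered active.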 The source made the active and inactive calls.
System: NCI-H460 lung
Assay: NCI-60 one-dose screen, 48 h (100 = growth as untreated, 0 = no growth, -100 = all killed)
Details: 1 µM
Description: Growth inhibition of the NCI-H460 human Non-Small Cell Lung tumor cell line is measured as a screen for anti-cancer activity. Cells are grown in 96 well plates and exposed to the test compound for 48 hours. Compounds are tested at a single concentration, which is 10^-5 M for most compounds. The reported endpoint is percent growth (GI% or GIPRCNT), where numbers from 0 - 100% represent growth inhibition, and numbers from -100% - 0 represent cell death. For example, a value of 40 represents 60% growth inhibition. A value of 0 means no net growth occurred over the course of the experiment. A value of -40 indicates 40% of cells at the beginning of the experiment died by the end of the experiment. A value of -100 means all cells are dead at the end of the experiment.
NCI-60 Human Tumor Cell Lines Screen was performed using the standard one-dose NCI protocol, which is described in more detail at https://dtp.cancer.gov/discovery_development/nci-60/default.htm.
Compounds with GIPRCNT values below 10 were considered active. Activity score was based on GIPRCNT using the following formula: […]
Score is 0 for GIPRCNT values of 100 or above, 50 for GIPRCNT values of 0, and 100 for GIPRCNT values of -100.

SMILES | growth
CC/C(=C(\c1ccc(O)cc1)c1ccc(OCCNC)cc1)c1ccccc1 | 118% (inactive)

Same assay, conditions: 10 µM

SMILES | growth
CC/C(=C(\c1ccc(O)cc1)c1ccc(OCCNC)cc1)c1ccccc1 | 69.2% (inactive)

Same assay, conditions: 10 µM unless noted

SMILES | growth
COc1ccc2c(c1)N=c1c-2cc2c(O)[nH]c(=S)n2c1=O | 83.1% (inactive)
Cc1ccc(Nc2nnc(-c3c[nH]c4ccccc34)o2)c(C)c1 | 8.57% (active)
COc1ccc(N=Nc2c(N)nn3c(N)c(C#N)c(-c4ccc(F)cc4)nc23)cc1 | 61.1% (inactive)
CC(=O)Nc1cccc(-n2c(COc3ccc(I)cc3)nc3ccccc32)c1 | 103% (inactive) and 112% (inactive)
COc1cc(C2CC(c3cc(OC)c(OC)c(OC)c3)=Nc3c(N)nc(N)nc3N2)ccc1Oc1nc(Nc2ccc(F)cc2)nc(N(C)C)n1 (stereo not given) | 42.8% (inactive)
COc1ccc([C@H]2C(C(=O)c3ccc(Cl)cc3)C3(N[C@@H]2c2ccccc2)C(=O)Nc2ccccc23)cc1 (stereo not given in full) | 18.3% (inactive)
NS(=O)(=O)c1ccc(Nc2nc(SCC(=O)c3ccc(F)cc3)nc3ccccc23)cc1 | 36% (inactive)
C/C(=N\Nc1ccc(S(N)(=O)=O)cc1)c1cnn(-c2cc(=O)[nH]c3ccc(Br)cc23)c1C | 77.9% (inactive)
CC1=C(C(=O)Nc2ccccc2)C(c2cccc(Cl)c2Cl)n2c(nc3ccccc32)N1 (stereo not given) | 25.7% (inactive)
CC1=C(C(=O)OC(C)C)C(c2ccc(O)cc2)NC(=O)N1 (stereo not given) | 117% (inactive)
C=CCSc1nnc(-c2ccc(-c3nc4ccccc4[nH]3)cc2)o1 | 87.1% (inactive)
CN1CCN(C(=O)Oc2cc3c(c4ccccc24)[C@H](CCl)CN3C(=O)c2cc3cc(OCCCN4CCC4)ccc3[nH]2)[C@H]2CSSC[C@H]21 | 0.951% (active)
O=C(Cc1c(-c2cccc([N+](=O)[O-])c2)n(-c2ncnc3c2c(-c2ccccc2)c(-c2ccccc2)n3Cc2ccccc2)[nH]c1=O)c1ccc(Cl)c(Cl)c1 | 33.9% (inactive)
Clc1ccc(CNc2nc(SCCN3CCOCC3)nc3c2cnn3CC(Cl)c2ccc(Br)cc2)cc1 (stereo not given) | 25.1% (inactive)
O=C(N/N=C/c1occc1Br)c1[nH]c2ccc(Br)cc2c1-c1ccccc1 | -86.2% (active)
O=C1NC(=S)/C(=C/c2cn(-c3ccccc3)nc2-c2ccccc2)S1 | 9.19% (active)
COc1ccc(NC(=O)Cn2c(/C=C/c3ccc([N+](=O)[O-])cc3)nc3ccccc3c2=O)cc1 | 42.3% (inactive)
Nc1nnc(-c2cncc(Br)c2)c(-c2c[nH]c3ccc(Cl)cc23)n1 | 86.9% (inactive)
c1n[nH]cc1-c1nc2ccc3[nH]ncc3c2c2c1CC1(CCOCC1)CC2 | 29.4% (inactive)

SMILES | growth
COc1ccc(N=Nc2c(N)nn3c(N)c(C#N)c(-c4ccccc4)nc23)cc1 | 16.1% (inactive)
Cc1ccc(C(=O)Nc2cccc(C(=O)NC(=S)Nc3ccc(S(N)(=O)=O)cc3)c2)cc1 | 77.8% (inactive)
O=C1c2cccc3c(N4CCN(c5ccccc5)CC4)ccc(c23)C(=O)N1c1cccc(-c2nn(-c3ccccc3)cc2-c2nc3ccccc3s2)c1 | 110% (inactive)
CCOc1ccccc1[C@H]1C(C(=O)c2ccc(Cl)cc2)C2(N[C@@H]1c1ccccc1)C(=O)Nc1ccc(Br)cc12 (stereo not given in full) | 2.95% (active)
COc1cc(CNC(=O)C[C@H](C)CCC=C(C)C)ccc1OCc1cn(-c2ccc(Cl)c(Cl)c2)nn1 | 45.5% (inactive)
Cc1ccc(-c2cc(C(=O)N=Nc3c(O)[nH]c4ccc(F)cc34)c3ccccc3n2)cc1 | 1.25% (active)
COc1cc(C=O)ccc1OC(=O)c1cc(-c2ccc(C)cc2)n(-c2ccc(S(C)(=O)=O)cc2)n1 | 110% (inactive)
CCOC(=O)/C(F)=C/C1CC1C1CCN(C(=O)OC(C)(C)C)CC1 (stereo not given) | 98.1% (inactive)
CC(=O)Nc1ccc(S(=O)(=O)Nc2ccc(-c3ccc4c(c3)NC(=O)/C4=C\c3ccc[nH]3)cc2)cc1 | 38.6% (inactive)
COc1c(B(O)O)cc(F)cc1-c1nc2ccc3[nH]ncc3c2c2c1COCC2 | 64.9% (inactive)
COc1ccc(S(=O)(=O)Nc2ccc(-c3ccc4c(c3)NC(=O)/C4=C\c3ccc[nH]3)cc2)cc1OC | -52.5% (active)
Cc1cc(C)c2[nH]c(=O)c(C(c3nnnn3Cc3ccc4c(c3)OCO4)N3CCN(C)CC3)cc2c1 (stereo not given) | 112% (inactive)
Cc1ccccc1Nc1nnc(-c2c[nH]c3ccccc23)o1 | 20.1% (inactive)
CC1=C(C(=O)Nc2ccccc2)C(c2ccc3ccccc3c2)n2c(nc3ccccc32)N1 (stereo not given) | -45.5% (active)
O=C(c1ccc(O)cc1)C1[C@H](c2ccc(Cl)cc2)[C@@H](c2ccccc2)NC12C(=O)Nc1ccccc12 (stereo not given in full) | -20.5% (active)
CN(C)c1nc(NCCNS(=O)(=O)c2ccc(C3=Nc4c(N)nc(N)nc4NC(c4ccc(Cl)cc4)C3)cc2)nc(N2CCOCC2)n1 (stereo not given) | 59.1% (inactive)
COc1ccc2c(c1)C(=O)N(C)C2C1c2c(cc3c(c2OC)OCO3)CCN1C (stereo not given) | 20.7% (inactive)
O=c1c(-c2nc(-c3ccccc3)c(-c3ccccc3)[nH]2)coc2ccc(F)cc12 | 19% (inactive)
CN1CCN(CCS(=O)(=O)Nc2cc(-c3ccc4ncnc(Nc5ccc(F)c(Cl)c5)c4c3)cnc2Cl)CC1 | 54.7% (inactive)
